The text below walks through data of article PMC4081100, “A DNA-binding-site landscape and regulatory network analysis for NAC transcription factors in Arabidopsis thaliana”.

Test in all cases: universal protein binding microarray (PBM); transcription factors of Arabidopsis thaliana; high values mean tight binding
Settings in all cases: protein: recombinant; tags: GST; chain copies: 2; dsDNA, one strand shown

Assay [1] concerns the target T1, GST-ANAC092(1-176) (Arabidopsis thaliana, UniProt Q9FKA0 1-176).
T1 sequence: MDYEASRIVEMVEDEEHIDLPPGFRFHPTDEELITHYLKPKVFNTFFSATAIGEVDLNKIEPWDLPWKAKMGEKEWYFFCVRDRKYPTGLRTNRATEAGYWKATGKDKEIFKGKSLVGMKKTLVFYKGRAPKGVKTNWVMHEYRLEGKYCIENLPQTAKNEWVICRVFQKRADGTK
The essentials:
(§1)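 For zinc-finger proteins, zinc acetate was added while GST-tagged NAC-domain, full-length or DNA-binding-domain proteins were induced in cells. Purification used glutathione–Sepharose 4B, and quantification used A280 or anti-GST western blot. Custom all-10-mer Agilent 4 × 180K arrays, made double-stranded by primer extension, each received a protein at 200 to 500 nM final in duplicate. Scoring covered gapped and ungapped 8-mers, with binding given as the normalised enrichment score (E-score).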

The target of assay [2] is GST-NTL6(1-168) (Arabidopsis thaliana, UniProt Q9SCK6 1-168). The essentials: as §1
GST-NTL6(1-168), sequence (Q9SCK6 1-168): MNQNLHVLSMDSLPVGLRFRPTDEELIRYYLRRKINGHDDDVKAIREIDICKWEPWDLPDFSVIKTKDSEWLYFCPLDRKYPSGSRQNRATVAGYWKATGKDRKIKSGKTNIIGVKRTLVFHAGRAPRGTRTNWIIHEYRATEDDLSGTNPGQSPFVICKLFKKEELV
Assay [3] concerns the target T2, GST-ANAC019 NAC domain (Arabidopsis thaliana, UniProt Q9C932 14-162).
T2 sequence: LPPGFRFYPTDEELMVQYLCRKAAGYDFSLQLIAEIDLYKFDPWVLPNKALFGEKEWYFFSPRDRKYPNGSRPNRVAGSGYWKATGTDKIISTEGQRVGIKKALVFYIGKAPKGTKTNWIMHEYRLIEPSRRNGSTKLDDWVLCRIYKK
The essentials:
as §1

In assay [4] the target is T3, GST-ANAC055(1-171) (Arabidopsis thaliana, UniProt Q9LDY8 1-171).
T3 sequence: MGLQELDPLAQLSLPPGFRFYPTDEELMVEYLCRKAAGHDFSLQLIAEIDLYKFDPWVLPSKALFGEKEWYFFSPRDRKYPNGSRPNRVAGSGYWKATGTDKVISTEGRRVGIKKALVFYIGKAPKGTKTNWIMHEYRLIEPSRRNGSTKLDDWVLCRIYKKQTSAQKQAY
The essentials:
as §1

For assay [5], the target named is T4, GST-ATAF1 NAC domain (Arabidopsis thaliana, UniProt Q39013 7-158).
T4 sequence: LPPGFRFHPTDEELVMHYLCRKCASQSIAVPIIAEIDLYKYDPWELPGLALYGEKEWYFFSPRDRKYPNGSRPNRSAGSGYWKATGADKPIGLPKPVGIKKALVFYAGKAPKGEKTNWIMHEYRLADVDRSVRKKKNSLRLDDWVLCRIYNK
The essentials:
as §1

For assay [6], the target named is T5, GST-ANAC092(1-285) full length (Arabidopsis thaliana, UniProt Q9FKA0 1-285).
T5 sequence: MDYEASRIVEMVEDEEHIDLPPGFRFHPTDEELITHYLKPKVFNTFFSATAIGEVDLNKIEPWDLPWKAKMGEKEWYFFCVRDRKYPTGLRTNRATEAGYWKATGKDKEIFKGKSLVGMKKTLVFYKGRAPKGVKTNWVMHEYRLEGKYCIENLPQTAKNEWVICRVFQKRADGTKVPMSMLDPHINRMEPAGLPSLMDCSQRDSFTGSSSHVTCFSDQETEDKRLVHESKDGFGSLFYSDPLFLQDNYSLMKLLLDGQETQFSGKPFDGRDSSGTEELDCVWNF
The essentials: as §1

Assay [7] addresses T6, GST-NST2(1-184) (Arabidopsis thaliana, UniProt Q9M274 1-184).
T6 sequence: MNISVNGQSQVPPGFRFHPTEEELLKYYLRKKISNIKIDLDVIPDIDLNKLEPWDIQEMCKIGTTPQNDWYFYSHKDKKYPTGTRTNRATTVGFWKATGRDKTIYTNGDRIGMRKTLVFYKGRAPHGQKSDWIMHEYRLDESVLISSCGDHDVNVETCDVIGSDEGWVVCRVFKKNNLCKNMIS
The essentials:
as §1

Assay [8] addresses T7, GST-SND1(1-203) (Arabidopsis thaliana, UniProt Q9LPI7 1-203).
T7 sequence: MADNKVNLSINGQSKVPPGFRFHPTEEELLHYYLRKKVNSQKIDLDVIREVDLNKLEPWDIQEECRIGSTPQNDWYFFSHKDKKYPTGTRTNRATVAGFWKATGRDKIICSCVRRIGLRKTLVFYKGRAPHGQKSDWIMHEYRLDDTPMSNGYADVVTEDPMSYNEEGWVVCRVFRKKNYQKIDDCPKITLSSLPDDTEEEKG
The essentials: as §1

Assay [9] has as its target T8, GST-VND3 NAC domain (Arabidopsis thaliana, UniProt Q9FH59 12-162).
T8 sequence: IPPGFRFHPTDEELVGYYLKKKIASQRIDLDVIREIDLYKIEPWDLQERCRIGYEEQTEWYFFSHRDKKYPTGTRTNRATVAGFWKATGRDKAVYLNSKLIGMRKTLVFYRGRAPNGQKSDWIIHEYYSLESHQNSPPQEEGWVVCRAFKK
The essentials: as §1

For assay [10], the target named is T9, GST-VND7 NAC domain (Arabidopsis thaliana, UniProt Q9C8W9 9-158).
T9 sequence: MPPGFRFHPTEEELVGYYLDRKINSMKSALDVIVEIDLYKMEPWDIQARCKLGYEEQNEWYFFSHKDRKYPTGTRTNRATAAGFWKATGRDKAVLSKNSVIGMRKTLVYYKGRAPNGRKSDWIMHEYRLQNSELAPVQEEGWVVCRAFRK
The essentials:
as §1

Assay [11] has as its target T10, GST-NAP(1-166) (Arabidopsis thaliana, UniProt O49255 1-166).
T10 sequence: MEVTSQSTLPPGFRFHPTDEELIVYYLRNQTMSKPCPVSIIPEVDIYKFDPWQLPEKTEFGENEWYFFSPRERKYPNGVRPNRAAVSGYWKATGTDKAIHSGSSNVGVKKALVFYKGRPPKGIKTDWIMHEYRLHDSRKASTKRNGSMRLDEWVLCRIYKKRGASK
The essentials: as §1

In assay [12] the target is T11, GST-NTL8 NAC domain (Arabidopsis thaliana, UniProt Q9XIN7 14-156).
T11 sequence: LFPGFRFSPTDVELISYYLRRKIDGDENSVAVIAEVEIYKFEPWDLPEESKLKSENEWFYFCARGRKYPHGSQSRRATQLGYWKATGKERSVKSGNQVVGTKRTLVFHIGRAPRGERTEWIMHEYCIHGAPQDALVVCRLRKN
The essentials: as §1

ACAAGTAA: the binding signal in assay [1] was 0.41 E-score; in [2], 0.25 E-score; in assay [3], 0.125 E-score; in assay [4], 0.236 E-score; in [5], 0.238 E-score; in [6], 0.439 E-score. Moreover, the binding signal in assay [7] came out at 0.288 E-score; in assay [8] it was 0.257 E-score; in [9], 0.249 E-score; in [10], 0.0784 E-score.

On to ATTCCGTA, for which the binding signal turned out to be 0.209 E-score in assay [1]; 0.17 E-score in assay [2]; 0.456 E-score in assay [3]; 0.385 E-score in [4]; 0.308 E-score in assay [5]; 0.342 E-score in assay [6]. For the same sequence, the binding signal in [11] was determined as 0.381 E-score; in assay [7], 0.194 E-score; in [12] it was 0.0978 E-score; in assay [8] it was 0.239 E-score; in [9], 0.434 E-score; in [10], 0.374 E-score.

Regarding TTAAGTAA, the binding signal in [1] is 0.236 E-score; in assay [2], 0.48 E-score; in assay [3] it was 0.198 E-score; in assay [4], 0.0996 E-score; in [5], 0.168 E-score; in assay [6], 0.3 E-score. Moreover, the binding signal in [7] is 0.258 E-score; in [12], 0.34 E-score; in assay [8] it was 0.403 E-score; in assay [9], 0.17 E-score; in assay [10], 0.135 E-score.

Turning to TAAGTTAA, the binding signal came out at 0.191 E-score in assay [1]; 0.418 E-score in [2]; 0.132 E-score in [3]; 0.0747 E-score in [4]; 0.157 E-score in assay [5]; 0.3 E-score in [6]. Also, the binding signal amounted to 0.184 E-score in [7], 0.297 E-score in assay [8], 0.188 E-score in [9] and 0.0557 E-score in [10].

Take GCGTAAAA: the binding signal was 0.261 E-score in assay [1]; 0.0562 E-score in assay [2]; 0.15 E-score in assay [3]; 0.087 E-score in [4]; 0.185 E-score in assay [5]; 0.247 E-score in assay [6]. In addition, the binding signal worked out at 0.0952 E-score in assay [11]; 0.239 E-score in assay [7]; 0.107 E-score in [12]; 0.407 E-score in assay [8]; 0.197 E-score in assay [9]; 0.174 E-score in assay [10].

AGTAAGTA: the binding signal in assay [1] was determined as 0.145 E-score; in assay [2], 0.415 E-score; in assay [3], 0.133 E-score; in [4], 0.199 E-score; in assay [5], 0.14 E-score; in assay [6], 0.184 E-score. The binding signal in assay [7] is 0.218 E-score; in [8], 0.137 E-score; in [9], 0.275 E-score; in assay [10] it was 0.083 E-score.

In the case of GGAAGCAA, the binding signal was 0.318 E-score in [1]; 0.36 E-score in [2]; 0.117 E-score in [3]; 0.136 E-score in assay [4]; 0.137 E-score in assay [5]; 0.405 E-score in assay [6]. Also, the binding signal in [11] was 0.0755 E-score; in assay [7] it was 0.242 E-score; in [12], 0.269 E-score; in assay [8], 0.385 E-score; in [9] it was 0.118 E-score; in assay [10] it was 0.0735 E-score.
